According to PubChem BioAssay:
Active and inactive are the calls of the source. Unless noted, how the calls were made is not given here.

Key:
[1] = HepG2 liver cancer cell viability effects, profiling panel, resazurin fluorescence, 24 h, PK04 Diversity Set (AID 1172); conditions: higher = more signal
[2] = basal S. cerevisiae growth modulation, no modifier, primary screen, OD600, strain BY4716, 24 h, basal condition (AID 1173); conditions: OD600, 24 h, higher = more signal, called active from +8 up or from −8 down
[3] = MM1S myeloma cell viability, profiling panel, resazurin fluorescence, basal, 24 h, PK04 Diversity Set (AID 1174); conditions: higher = more signal, called active from +8 up or from −8 down;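 further: MM1S multiple myeloma cell line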
[4] = target: Dihydroorotate dehydrogenase (quinone), mitochondrial (Plasmodium falciparum (isolate 3D7)) (UniProt Q08210); test: PfDHODH enzyme inhibitors, primary screen, biochemical, C-terminal His tag, absorbance 600 nm (AID 1175); conditions: DCIP absorbance 600 nm, higher = more signal, called active from +8 up or from −8 down;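 further: recombinant parasite enzyme with a five histidine tag at its C terminus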
[5] = P. aeruginosa biofilm formation inhibitors, primary screen, strain PAO1, LB-PBS medium, absorbance 600 nm (AID 1176); conditions: P. aeruginosa PAO1 growth/biofilm, A600, 12 h; higher = more signal
[6] = S. cerevisiae RM11-1a growth modifiers, primary screen, strain RM11-1a, OD600, basal, 24 h (AID 1177); conditions: OD600, 24 h, higher = more signal, called active from +8 up or from −8 down;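 further: cultures grown under basal conditions with no added stressor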
[7] = E. coli acrAB mutant growth effects, primary screen, E. coli filamentation inducers, strain DRC39, OD650, 24 h (AID 1178); conditions: higher = more signal, called active from +8 up or from −8 down;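 further: growth measured as culture turbidity by optical density at 650 nm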
[8] = E. coli acrAB mutant growth effects, primary screen, E. coli filamentation inducers, strain DRC39, OD650, 48 h (AID 1179);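 further: screen aims at cell division blockers that make cells filament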; conditions: E. coli DRC39 delta-acrAB growth, higher = more signal, called active from +8 up or from −8 down
[9] = RPMI8226 myeloma cell viability, profiling panel, resazurin fluorescence, basal, 24 h, PK04 Diversity Set (AID 1180); conditions: higher = more signal;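 further: RPMI8826 multiple myeloma cell line at 5000 cells per well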
[10] = target: E3 ubiquitin-protein ligase XIAP (Homo sapiens) (UniProt P98170); test: XIAP binders, primary screen, biophysical, small-molecule microarray, fluorescence 635 nm (AID 1181); conditions: small-molecule microarray binding, higher = more signal;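 further: score merges 667 nm emission and signal to noise over triplicate slides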
[11] = test system: XIP peptide (Xip251-270) binding; test: small-molecule binders of XIP peptide, primary screen, biochemical, small-molecule microarray, fluorescence 635/667 nm, 0.1 µg/mL protein (AID 1182); conditions: fluorescent protein binding, 635 nm, higher = more signal, called active from +8 up or from −8 down
XIP peptide (Xip251-270) = test: small-molecule binders of XIP peptide, primary screen, biochemical, small-molecule microarray, fluorescence 635/667 nm, 0.5 µg/mL protein (AID 1183); conditions: small-molecule microarray binding, fluorescence 635 nm; higher = more signal
[12] = Plasmodium falciparum growth inhibition, primary screen, strain 3D7, DAPI fluorescence, 100 nL (AID 1184);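 further: parasites grown inside human red blood cells in medium with human serum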; conditions: P. falciparum 3D7 growth, 3 d, higher = more signal
[13] = target: Homeobox protein Hox-A13 (Mus musculus) (UniProt Q62424); test: inhibitors of HoxA13-DNA binding, primary screen, biochemical, fluorescence polarization, labeled oligonucleotide (AID 1185); conditions: 15 min, higher = more signal, called active from +8 up or from −8 down
[14] = inhibitors of hydroxyurea-induced Chk1 phosphorylation, primary screen, imaging, HeLa, phospho-Chk1 antibody, percent positive cells (AID 1186); conditions: hydroxyurea-induced phospho-Chk1 immunofluorescence imaging, higher = more signal
[15] = inhibitors of hydroxyurea-induced Chk1 phosphorylation, primary screen, imaging, HeLa, phospho-Chk1 nuclear intensity (AID 1187); conditions: hydroxyurea-induced phospho-Chk1 immunofluorescence imaging, higher = more signal

Chain of Homeobox protein Hox-A13 (Mus musculus) (Q62424 whole entry, looked up): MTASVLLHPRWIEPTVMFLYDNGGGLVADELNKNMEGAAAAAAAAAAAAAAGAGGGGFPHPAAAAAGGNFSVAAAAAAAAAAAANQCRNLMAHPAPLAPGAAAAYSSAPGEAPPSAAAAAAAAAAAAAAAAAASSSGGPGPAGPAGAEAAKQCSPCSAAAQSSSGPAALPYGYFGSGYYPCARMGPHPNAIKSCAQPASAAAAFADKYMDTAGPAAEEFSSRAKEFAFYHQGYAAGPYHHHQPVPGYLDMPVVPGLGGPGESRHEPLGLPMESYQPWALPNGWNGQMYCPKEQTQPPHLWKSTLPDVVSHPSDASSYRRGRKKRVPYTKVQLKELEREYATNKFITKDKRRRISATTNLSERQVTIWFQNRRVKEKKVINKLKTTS
Chain of E3 ubiquitin-protein ligase XIAP (Homo sapiens) (P98170 whole entry, looked up): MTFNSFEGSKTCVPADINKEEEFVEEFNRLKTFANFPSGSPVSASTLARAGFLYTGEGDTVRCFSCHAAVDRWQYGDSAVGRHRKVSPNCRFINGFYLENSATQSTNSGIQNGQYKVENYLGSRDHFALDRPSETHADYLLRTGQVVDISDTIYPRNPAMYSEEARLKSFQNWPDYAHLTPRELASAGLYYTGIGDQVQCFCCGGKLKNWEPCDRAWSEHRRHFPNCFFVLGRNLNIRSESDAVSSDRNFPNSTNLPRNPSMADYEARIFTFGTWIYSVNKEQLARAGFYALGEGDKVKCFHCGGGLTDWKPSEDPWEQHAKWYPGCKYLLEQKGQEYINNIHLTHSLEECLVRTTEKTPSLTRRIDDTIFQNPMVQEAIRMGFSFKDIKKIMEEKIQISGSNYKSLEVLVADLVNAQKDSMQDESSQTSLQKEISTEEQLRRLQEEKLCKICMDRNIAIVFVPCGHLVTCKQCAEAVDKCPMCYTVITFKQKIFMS
Chain of Dihydroorotate dehydrogenase (quinone), mitochondrial (Plasmodium falciparum (isolate 3D7)) (Q08210 whole entry, looked up): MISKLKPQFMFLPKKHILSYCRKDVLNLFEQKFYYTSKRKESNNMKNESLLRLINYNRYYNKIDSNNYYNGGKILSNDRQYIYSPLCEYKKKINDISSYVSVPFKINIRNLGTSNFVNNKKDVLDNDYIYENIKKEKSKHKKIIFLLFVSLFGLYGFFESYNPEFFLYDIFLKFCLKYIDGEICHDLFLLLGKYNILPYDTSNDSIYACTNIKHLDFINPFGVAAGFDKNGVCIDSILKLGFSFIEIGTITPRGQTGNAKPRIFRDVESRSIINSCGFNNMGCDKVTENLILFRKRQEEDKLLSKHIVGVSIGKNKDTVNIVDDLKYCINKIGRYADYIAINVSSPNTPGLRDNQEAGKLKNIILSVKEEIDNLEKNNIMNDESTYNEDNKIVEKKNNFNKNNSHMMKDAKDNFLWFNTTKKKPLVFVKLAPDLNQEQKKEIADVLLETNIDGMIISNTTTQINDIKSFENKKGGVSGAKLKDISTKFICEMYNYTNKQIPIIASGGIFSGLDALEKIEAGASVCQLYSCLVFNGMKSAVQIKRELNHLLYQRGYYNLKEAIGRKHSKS

| Compound | z-score [1] | z-score [2] | z-score [3] | composite z-score [4] | z-score [5] | z-score [6] | z-score [7] | z-score [8] | z-score [9] | composite z-score [10] | composite z-score [11] | composite z-score (XIP peptide (Xip251-270)) | z-score [12] | z-score [13] | z-score [14] | z-score [15] |
| --- | --- | --- | --- | --- | --- | --- | --- | --- | --- | --- | --- | --- | --- | --- | --- | --- |
| CC(C)CNC(=O)[C@@H]1c2ccccc2C(=O)N(Cc2ccccc2Cl)[C@H]1c1ccc(CO)cc1 | 0.611 | -0.161 (inactive) | 0.552 (inactive) | -0.0116 (inactive) | 0.0435 (inactive) | -0.239 (inactive) | 0.219 (inactive) | 0.303 (inactive) | 0.943 | 0.199 | 0.0394 (inactive) | 0.8 | 0.134 | -1.47 (inactive) | 0.0107 (inactive) | 0.499 (inactive) |
| COc1ccc(CC[C@H](O)c2cccc(OCC(=O)OC(C)(C)C)c2)cc1 | 0.657 | -4.45 (inactive) | -0.25 (inactive) | -1.82 (inactive) | 0.475 (inactive) | 0.69 (inactive) | 0.791 (inactive) | 0.573 (inactive) | -0.204 | -0.121 | 0.809 (inactive) | 0.662 | -1.03 | -5.52 (inactive) | -0.0884 (inactive) | 0.27 (inactive) |
| COCCn1c(C(=O)N2CCCC2)cc2c1C[C@H]1CN(C(=O)c3ccccc3)[C@@](Cc3ccccc3)(C(=O)OC)[C@@H]21 | -0.171 | 0.859 (inactive) | -0.738 (inactive) | 0.132 (inactive) | 0.535 (inactive) | 1.41 (inactive) | -0.16 (inactive) | -0.0447 (inactive) | -0.923 | 0.369 | 1.06 (inactive) | 0.857 | -1.22 | -6.05 (inactive) | 0.206 (inactive) | 0.412 (inactive) |
| CC(C)(C)OC(=O)CC[C@]1(C(N)=O)N=C(c2ccc(OCCCO)cc2)O[C@H]1c1ccccc1CN=[N+]=[N-] | 0.0283 | 0.632 (inactive) | 0.455 (inactive) | 0.369 (inactive) | -0.568 (inactive) | 1.55 (inactive) | 2.09 (inactive) | 0.64 (inactive) | 0.282 | 0.108 | -0.226 (inactive) | 0.819 | -0.176 | -4.12 (inactive) | -0.198 (inactive) | 0.0796 (inactive) |
| COCCOC(=O)N1C(=O)[C@@]2(c3cc(C#CC4(O)CCCCCC4)ccc31)[C@H](C(=O)N1CCc3cc(OC)c(OC)cc3C1)[C@H]1C(=O)O[C@H](c3ccccc3)[C@H](c3ccccc3)N1[C@@H]2c1ccc(O)cc1 | -0.511 | 0.257 (inactive) | -0.263 (inactive) | 0.7 (inactive) | 1.18 (inactive) | 1.39 (inactive) | -0.282 (inactive) | -0.252 (inactive) | -0.0713 | -0.0703 | 0.424 (inactive) | 0.762 | -1.72 | -0.363 (inactive) | 0.25 (inactive) | 0.81 (inactive) |
| C=CCOC(=O)[C@@H]1[C@H]2C(=O)O[C@H](c3ccccc3)[C@H](c3ccccc3)N2[C@H](c2ccc(OCCOC(=O)[C@H]3C[C@H]4C(=O)NCC(=O)N4[C@H]3c3ccc(O)cc3)cc2)[C@@]12C(=O)Nc1ccc(I)cc12 | -0.675 | 2.01 (inactive) | -0.349 (inactive) | -1.14 (inactive) | 3.08 (inactive) | 1.28 (inactive) | -0.0185 (inactive) | -0.282 (inactive) | -0.331 | -0.0669 | 1.34 (inactive) | 0.868 | -1.69 | 1.52 (inactive) | -0.804 (inactive) | -0.762 (inactive) |
| CCC[C@@H]1[C@@H](Sc2ccccc2)[C@@H](C(=O)O)[C@H](c2ccc(C)cc2)N1S(=O)(=O)c1ccc(C)cc1 | -0.428 | -1.99 (inactive) | -0.0959 (inactive) | -1.04 (inactive) | 0.257 (inactive) | -0.122 (inactive) | -0.008 (inactive) | 0.329 (inactive) | -0.862 | -0.0062 | 0.163 (inactive) | 0.787 | 0.552 | -5.85 (inactive) | 0.275 (inactive) | 0.971 (inactive) |
| CN(C)CCCNC(=O)[C@@]1(Cc2ccccc2I)c2ccccc2C(=O)N(Cc2ccccc2)[C@H]1c1ccc(CO)cc1 | -3.78 | -3.24 (inactive) | -0.892 (inactive) | -0.19 (inactive) | 0.292 (inactive) | 0.209 (inactive) | 0.0574 (inactive) | 0.252 (inactive) | -1.89 | 0.24 | 0.869 (inactive) | 0.828 | -2.21 | -0.783 (inactive) | 0.22 (inactive) | 0.276 (inactive) |
| CC1CC/C=C\[C@H]2OC34C=CCN(CCN5CCOCC5)C(=O)[C@H]3N(CCCCCCO)C(=O)[C@@H]4C2C(=O)O1 (stereo not given in full) | -0.655 | -0.195 (inactive) | -0.513 (inactive) | 0.85 (inactive) | -0.717 (inactive) | 0.615 (inactive) | 0.125 (inactive) | 0.602 (inactive) | 0.761 | 0.288 | 0.135 (inactive) | 0.935 | 1.04 | -5.39 (inactive) | -0.453 (inactive) | 0.519 (inactive) |
| COCCOC(=O)N1C(=O)[C@@]2(c3ccccc31)[C@H](C(N)=O)[C@H]1C(=O)O[C@H](c3ccccc3)[C@H](c3ccccc3)N1[C@@H]2c1ccc(OCCO)cc1 | 1.35 | 1.75 (inactive) | 0.671 (inactive) | -0.525 (inactive) | -0.108 (inactive) | 1.96 (inactive) | 0.755 (inactive) | 0.094 (inactive) | 0.7 | 0.109 | 0.675 (inactive) | 0.638 | 0.0624 | -4.49 (inactive) | 0.114 (inactive) | -0.0135 (inactive) |
